Measured values published in PubChem BioAssay AID463173 (ICCB-Longwood Screening Facility, Harvard Medical School, 2010).
About 1,700 (3.3%) of roughly 52,000 compounds were called active. The sample as a whole holds a higher share of actives than the screen did. A number with no mark means an inactive call. No stated cut-off is given here; in the data, active means survival mostly below about 52% (no sharp cut-off); inactive means mostly above about 56%.

tested on: Wild type; assay: S. aureus survival, RN4220 and DeltatarO strains – OD600, teichoic acid synthesis inhibitors, primary screen (AID 463173); details: S. aureus RN4220 wild type/DeltatarO growth, OD600, 18 h, hits give low values, screened at 18.75 µg/mL (by protocol)

Point of comparison: O=C(CSc1ncc(CO)n1Cc1ccccc1)Nc1ccc(C(F)(F)F)cc1, survival 120%. Against it:
- CNS(=O)(=O)c1cn(CC(=O)N2CCN(c3ccc(OC)cc3)CC2)cc1S(=O)(=O)NC — lower, 69%
- CNS(=O)(=O)c1cn(CC(=O)N2CCN(c3ccc(Cl)cc3)CC2)cc1S(=O)(=O)NC — higher, 124%
- Cc1ccc(SCc2nc(-c3ccc(C(=O)Nc4cc(C)ccc4C)cc3)oc2C)cc1 — higher, 129%
- COc1ccc(CCNc2nc(SCc3cccc(F)c3)nc3ccccc23)cc1OC — lower, 80%
- Clc1cccc(CSc2nc(NCCc3ccccc3)c3ccccc3n2)c1 — lower, 66%
- COC(=O)c1cc(S(=O)(=O)N2CCN(c3cccc(C)c3)C(C)C2)c[nH]1 (stereo not drawn) — lower, 98%
- COc1cccc(OCc2nc3ccccc3n2CCOc2ccccc2C)c1 — lower, 55%
- COc1ccccc1OCCn1c(COc2cc(C)ccc2C)nc2ccccc21 — lower, 87%
- Cc1ccccc1OCCn1c(CCNC(=O)C2CCCCC2)nc2ccccc21 — lower, 90%
- O=C(O)c1ccc(NCc2nc3ccccc3n2CCOc2ccccc2Cl)cc1 — lower, 88%
- Fc1ccc(NCc2nc3ccccc3n2CCOc2ccccc2Cl)cc1 — lower, 95%
- Cc1ccc(C)c(CSc2c(C(C)C)cnc3c2c(=O)n(C)c(=O)n3C)c1 — higher, 126%
- COc1ccc(NC(=O)C(Cc2ccccc2)n2cccc2)c(OC)c1 (stereo not drawn) — lower, 78%
- Cc1ccc(NC(=O)C(Cc2ccccc2)n2cccc2)cc1 (stereo not drawn) — lower, 96%
- O=C(Nc1ccccc1F)C(Cc1ccccc1)n1cccc1 (stereo not drawn) — lower, 85%
- CC(=O)Nc1ccc(NC(=O)C(Cc2ccccc2)N2Cc3ccccc3C2=O)cc1 (stereo not drawn) — lower, 72%
- O=C(CSc1nccn1Cc1ccc(F)cc1)NC1CCCC1 — lower, 68%
- Cc1ccc(Cl)cc1N1CCN(C(=O)c2cc3ccc4cccnc4c3[nH]2)CC1 — higher, 129%
- Cc1cccc(C(=O)n2nc(C)c(S(=O)(=O)N3CCOCC3)c2C)c1 — lower, 89%
- COc1ccc(C2=C(C)C(=O)N(Cc3ccc(C(=O)NCc4ccc(C)cc4)cc3)S2(=O)=O)cc1 — lower, 89%
- C1CN(C(N2CCOCC2)N2CCOCC2)CCO1 — lower, 104%
- COc1ccc(-c2cc(C)no2)cc1S(=O)(=O)N1CCc2ccccc21 — lower, 76%
- COc1ccc(-c2cc(C)no2)cc1S(=O)(=O)N1CCOc2ccccc21 — lower, 80%
- CCC1CN(S(=O)(=O)c2cc(-c3cc(C)no3)ccc2OC)c2cc(C)ccc2O1 (stereo not drawn) — the same, 120%
- Cc1ccc(-c2onc(C)c2C)cc1S(=O)(=O)N1CCc2ccccc21 — lower, 117%
- COc1ccc(NC(=O)c2oc3ccc(S(=O)(=O)N4CCOCC4)cc3c2C)c(OC)c1 — higher, 152%
- COc1ccc(C(CC(=O)Nc2ccc(C(C)=O)cc2)N2Cc3ccccc3C2=O)cc1 (stereo not drawn) — lower, 88%
- O=C(O)c1snc2c(=O)[nH]cnc12 — lower, 105%
- O=C1CCCc2c1cc(C(=O)Nc1ccc(Cl)cn1)c(=O)n2-c1ccccc1 — lower, 110%
- Cc1nc2sc(C(=O)Nc3ccc(F)cc3)c(N)c2c(-c2ccc(Br)cc2)c1C(=O)Nc1ccc(Cl)cc1 — lower, 88%
- COc1ccc(NC(=O)c2sc3nc(C)c(C(=O)Nc4ccc(Cl)cc4)c(-c4ccc(Br)cc4)c3c2N)cc1 — lower, 75%
- Cc1ccc(C)c(NC(=O)Cn2c(=O)n(Cc3ccco3)c(=O)c3oc4ccccc4c32)c1 — lower, 87%
- Cc1nn(Cc2ccccc2)c(C)c1CC(=O)O — lower, 109%
- O=C(CSc1nc2c([nH]c3ccccc32)c(=O)n1-c1ccc(F)cc1)NCc1ccc(F)cc1 — lower, 73%
- CCC(C)NC(=O)c1sc2nc(C)c(C(=O)Nc3ccc(Cl)cc3)c(-c3ccc(Br)cc3)c2c1N (stereo not drawn) — lower, 106%
- CC(C)c1ccc(OCC(=O)Nc2cc(-c3nc4ncccc4o3)ccc2Cl)cc1 — higher, 128%
- Cc1cc(-c2nc3ncccc3o2)ccc1NC(=O)COc1cc(C)c(Cl)c(C)c1 — lower, 80%
- CCC(=O)Nc1ccc(-c2nc3ncccc3o2)cc1C — lower, 85%
- Cc1cc(OCC(=O)Nc2cc(-c3nc4ncccc4o3)ccc2C)ccc1Cl — lower, 88%
- Fc1ccc(CSc2nncn3c2cc2occc23)c(Cl)c1 — lower, 88%
- CC(C)c1ccc(NC(=O)c2ccc3oc(=O)c(S(=O)(=O)c4ccc(F)cc4)cc3c2)cc1 — lower, 70%
- Cc1cc(=O)n2nc(N(C)CC(=O)NCc3ccc(Cl)cc3)sc2n1 — lower, 85%
- CCC(C(=O)NC1CCCCC1)n1c(SCc2cccc(F)c2)nc2ccncc21 (stereo not drawn) — higher, 124%
- CCOc1ccccc1CNC(=O)c1ccc2c(c1)N(Cc1ccc(C)cc1)CCS2 — lower, 79%
- CCC(Cc1ccccc1)NC(=O)Cn1ncc2c3ccccc3n(Cc3ccccc3)c2c1=O (stereo not drawn) — lower, 80%
- CCCCCCC1CC=C(C(=O)O)CC1 (stereo not drawn) — lower, 110%
- CCCCCCC1CCC(C(=O)NC(C(=O)O)C(C)C)CC1 (stereo not drawn) — lower, 59%
- CCOc1ccc(NC(=O)Cn2c(=O)cc(C)c3c(C)nn(-c4ccc(CC)cc4)c32)cc1 — higher, 127%
- CCN(c1ccc(C)cc1C)S(=O)(=O)c1nnc(NC(=O)c2ccc(F)cc2)s1 — lower, 20%
- CC(C)CN(CCNC(=O)c1cn(C)c2ccc(S(=O)(=O)N3CCOCC3)cc2c1=O)CC(C)C — lower, 82%
- CCOC(=O)c1cccc(NC(=O)NCc2cccn2Cc2ccccc2)c1 — higher, 123%
- CCOc1ccc(NC(=O)NCc2cccn2Cc2ccccc2)cc1 — lower, 64%
- Cc1nn(CC(=O)NCc2cccc(F)c2)c(=O)c2c(C)n(-c3ccc(Cl)cc3)nc12 — lower, 75%
- COc1cc2c(-c3ccccc3Cl)nc3c(c(C)nn3-c3ccccc3)c2cc1OC — lower, 73%
- Oc1ccccc1-c1nc(/C=C/c2ccccc2Cl)no1 — lower, 81%
- COc1ccc(/C=C/c2noc(-c3ccccc3O)n2)cc1OC — higher, 136%
- COc1cc2c(-c3ccccc3O)nc3c(c(C)nn3-c3ccccc3)c2cc1OC — lower, 63%
- Cc1nc(C)c(C(=O)N/N=C/c2ccc(O)cc2O)cc1C(=O)N/N=C/c1ccc(O)cc1O — lower, 108%
- Oc1ccccc1-c1nc(/C=C/c2ccc(F)cc2)nn1-c1ccccc1 — lower, 34%
- CN(C)c1ccc(/C=C/c2nc(-c3ccccc3O)n(-c3ccccc3)n2)cc1 — lower, 46%
- CC(=O)Nc1ccc(/C=C/c2nc(-c3ccccc3O)n(-c3ccccc3)n2)cc1 — lower, 86%
- COCCn1c(Cc2ccccc2)nnc1SCC(=O)N(C)C — lower, 100%
- CC(C)(C)NC(=O)c1ccc2nc(CCc3ccccc3)oc2c1 — lower, 65%
- Cn1c(CNc2cccc(C(F)(F)F)c2)n[nH]c1=S — lower, 111%
- O=C(Cn1cc(SCc2ccccc2)c2ccccc21)N1CCCCCC1 — lower, 83%
- O=C(Cn1cnc(S(=O)(=O)N2CCCC2)c1)Nc1ccc(OC(F)(F)F)cc1 — lower, 84%
- CCCCNC(=O)CN1CCN(c2ccc(NC(=O)c3ccc(OC)cc3)cc2C(=O)O)CC1 — lower, 80%
- COc1ccc(CCNC(=O)c2ccc3c(c2)N(Cc2cccc(C)c2)C(=O)c2ccccc2S3(=O)=O)cc1OC — lower, 101%
- CCC(C)(C)C(=O)Nc1nnc(COC)s1 — higher, 122%
- N#CSc1ccc2nc(N)sc2c1 — lower, 93%
- Cc1ccccc1NC(=O)C(Cc1ccccc1)N1Cc2ccccc2C1=O (stereo not drawn) — lower, 76%
- N#CC(C#N)C(CC(=O)c1ccccc1)c1ccc2c(c1)OCO2 (stereo not drawn) — lower, 111%
- CCOc1ccccc1NC(=O)CC(c1ccc(F)cc1)N1Cc2ccccc2C1=O (stereo not drawn) — lower, 80%
- O=C(CC(c1cccs1)N1Cc2ccccc2C1=O)Nc1ccc(Cl)cc1 (stereo not drawn) — higher, 129%
- CCc1ccccc1NC(=O)CC(c1ccc(F)cc1)N1Cc2ccccc2C1=O (stereo not drawn) — higher, 121%
- O=C(CC(c1cccs1)N1Cc2ccccc2C1=O)Nc1ccccc1F (stereo not drawn) — lower, 73%

In the case of CNS(=O)(=O)c1cn(CC(=O)N2CCN(c3ccc(C(C)=O)cc3)CC2)cc1S(=O)(=O)NC, the survival is reported as 10% (active).
In the case of Fc1cccc(CSc2nc(NCCc3ccccc3)c3ccccc3n2)c1, the survival is reported as -3% (active).
In the case of Cc1ccc(NCc2nc3ccccc3n2CCOc2ccccc2C)cc1, the survival is reported as -20% (active).
In the case of COc1ccc(NCc2nc3ccccc3n2CCOc2ccccc2C)cc1, the survival is reported as 4% (active).
In the case of Cc1cccc(NCc2nc3ccccc3n2CCOc2ccccc2C)c1, the survival is reported as -18% (active).
In the case of O=C(Nc1ccc(C(F)(F)F)cc1)C(Cc1ccccc1)n1cccc1 (stereo not drawn), the survival is reported as -2% (active).
With CC(C)c1ccc(NC(=O)C(Cc2ccccc2)n2cccc2)cc1 (stereo not drawn) the survival was 13% (active).
For COc1ccc(-c2onc(C)c2C)cc1S(=O)(=O)N1CCc2ccccc21, the survival was 1% (active).
COc1ccc(-c2cc(C)no2)cc1S(=O)(=O)N1CC(C)Oc2ccccc21 (stereo not drawn) was tested, and the survival was -6% (active).
In the case of Cc1nc2sc(C(N)=O)c(N)c2c(-c2ccc(Br)cc2)c1C(=O)Nc1ccc(Cl)cc1, the survival is reported as -7% (active).
For Cc1cc(-c2nc3ncccc3o2)ccc1NC(=O)COc1ccc(C(C)(C)C)cc1, the survival was 26% (active).
Cc1ccc(-c2nc3ncccc3o2)cc1NC(=O)COc1ccc(C(C)C)cc1 was tested, and the survival was 11% (active).
For CCCCC1CCC(CCCC(C)CCC(=O)O)CC1 (stereo not drawn), the survival was -5% (active).
CCOC(=O)Cc1ccc(NC(=O)NCc2cccn2Cc2ccccc2)cc1 was tested, and the survival was -6% (active).
In the case of COc1ccc(/C=C/c2nc(-c3ccccc3O)n(-c3ccccc3)n2)cc1OC, the survival is reported as 8% (active).
In the case of Oc1ccc(/C=C/c2nc(-c3ccccc3O)n(-c3ccccc3)n2)c(O)c1, the survival is reported as -1% (active).
For Oc1ccccc1-c1nc(/C=C/c2ccccc2)nn1-c1ccccc1, the survival was 2% (active).
In the case of Oc1ccccc1-c1nc(/C=C/c2ccccc2Cl)nn1-c1ccccc1, the survival is reported as 2% (active).
For CC(C)(C)Sc1ccc(SC#N)s1, the survival was 23% (active).
With Cc1c(Cl)cccc1NC(=O)CC(c1cccs1)N1Cc2ccccc2C1=O (stereo not drawn) the survival was 0% (active).
For Cc1c(Cl)cccc1NC(=O)CC(c1ccc(F)cc1)N1Cc2ccccc2C1=O (stereo not drawn), the survival was 10% (active).
